Test [1] can be described thus: qHTS assay to identify small molecule antagonists of the estrogen related receptor (ERR) signaling pathway from Tox21 library - cell viability counter screen (AID 1224834). Note: nearly all actives have a fitted effect of over 30% in size. Note: potency is the fitted concentration of half-maximal effect. In short, it runs like this: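 Multiplexed viability counter screen in ERR cells: 17.5 h compound exposure at 37 C, CellTiter-Fluor added, 30 min at 37 C/5% CO2, fluorescence read.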
Background: In qHTS, concentration-response curves come from the screen itself.

Test [2] has as its target Luciferin 4-monooxygenase (Photinus pyralis) (UniProt P08659). In words: qHTS assay to identify small molecule inhibitors of firefly luciferase (AID 1224835). Note: nearly all actives have a fitted effect of over 25% in size. Note: potency is the fitted concentration of half-maximal effect. In short, it runs like this: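 Biochemical qHTS: compounds run as interplate titrations against purified firefly enzyme, with D-luciferin and ATP each at its KM concentration. Light output recorded by CCD imaging.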

Test [3] in a line: qHTS assay to identify small molecule agonists of the constitutive androstane receptor (CAR) signaling pathway - cell viability counter screen (AID 1224836). Note: series mostly up to about 92 µM; nearly all actives have a fitted effect of over 45% in size. Put shortly: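 Counter screen multiplexed with the CAR reporter readout: HepG2 cells co-transfected with hCAR and the CYP2B6-2.2kb construct receive a 15-concentration compound series and 0.75 uM PK11195 (final), then CellTiter-Fluor fluorescence is read after 23 h.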

The nature of test [4]: qHTS assay to identify small molecule antagonists of the constitutive androstane receptor (CAR) signaling pathway - cell viability counter screen (AID 1224837). Note: series mostly up to about 92 µM; nearly all actives have a fitted effect of over 45% in size. Put shortly: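 Read-out: CellTiter-Fluor fluorescence after 23 hr at 37 C/5% CO2. Cells: HepG2 double-stable for hCAR and CYP2B6-2.2kb. Compounds tested at 15 concentrations in the presence of CITCO, final concentration 50 nM.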

Test [5] addresses Nuclear receptor subfamily 1 group I member 3 (Homo sapiens) (UniProt Q14994). In words: qHTS assay to identify small molecule antagonists of the constitutive androstane receptor (CAR) signaling pathway (AID 1224838).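 Note: HepG2 cells stably expressing hCAR with CYP2B6 luciferase reporter stimulated by CITCO; nearly all actives have a fitted effect of over 40% in size.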 Put shortly:
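Read-out: ONE-Glo luciferase luminescence after 30 min at room temperature. HepG2-CYP2B6-hCAR double-stable cells, compounds in 15-point titration plus 50 nM CITCO final, 24 h at 37 C/5% CO2.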

Test [6] has the same target. In words: qHTS assay to identify small molecule agonists of the constitutive androstane receptor (CAR) signaling pathway (AID 1224839). Note: nearly all actives have a fitted effect of over 15% in size. Note: potency is the fitted concentration of half-maximal effect. Put shortly:
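A 15-concentration quantitative screen uses HepG2 cells co-transfected stably with human CAR and CYP2B6-2.2kb reporter. Treatment lasts 24 h with 0.75 uM PK11195 final present; ONE-Glo luminescence is the signal.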

A short description of test [7]: qHTS assay to identify small molecule antagonists of the estrogen related receptor signaling pathway with the pleiotropic PPARgamma coactivator (PGC) from Tox21 10K library - cell viability counter screen (AID 1224840; active = well fitted cell-killing curve with a large enough effect in the repeat runs, not every such curve was filed as active; note: nearly all actives have a fitted effect of over 40% in size). Put shortly:
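Fluorescence read-out of CellTiter-Fluor viability reagent, added after cells had been exposed to compound in DMSO for 17.5 h at 37 C; 30 min development at 37 C/5% CO2. Cells: PGC/ERR line, 2,000/well.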

Test [8] is described as follows: qHTS assay to identify small molecule antagonists of the estrogen related receptor signaling pathway with the pleiotropic PPARgamma coactivator (PGC) from Tox21 10K library (AID 1224841; call rule not given here; note: actives are mostly falling curves and most rising ones were filed inactive; nearly all actives have a fitted effect of over 50% in size; note: potency is the fitted concentration of half-maximal effect). In short, it runs like this:
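Luminescence read-out (One-Glo luciferase reagent, 30 min at room temperature) from PGC/ERR cells exposed to DMSO-dissolved test compounds for 18 h at 37 C; cells, 2,000 per well, had been preincubated 6 h before compound transfer.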

Test [9] is described as follows: qHTS assay to identify small molecule agonists of the estrogen related receptor signaling pathway with the pleiotropic PPARgamma coactivator (PGC) from Tox21 10K library (AID 1224842). Note: nearly all actives have a fitted effect of over 15% in size. Put shortly:
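PGC/ERR reporter cell line, 2,000 cells per well, incubated 6 h at 37 C before 23 nL compound in DMSO was added. After 18 h at 37 C, One-Glo luminescence read following 30 min at room temperature.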

Records with an inconclusive call do not appear. The source holds several records for some structures; these can differ, active in one and inactive in another. Active and inactive are the calls of the source. Unless noted, calls come from the whole dose curve; as a rule, active = well fitted curve in the direction sought with a large enough effect in the repeat runs; inconclusive = weak or mixed curves; inactive = no such curve, though single readings can be large; an effect the other way counts as inactive or inconclusive.

Chain of Nuclear receptor subfamily 1 group I member 3 (Homo sapiens) (Q14994 whole entry, looked up): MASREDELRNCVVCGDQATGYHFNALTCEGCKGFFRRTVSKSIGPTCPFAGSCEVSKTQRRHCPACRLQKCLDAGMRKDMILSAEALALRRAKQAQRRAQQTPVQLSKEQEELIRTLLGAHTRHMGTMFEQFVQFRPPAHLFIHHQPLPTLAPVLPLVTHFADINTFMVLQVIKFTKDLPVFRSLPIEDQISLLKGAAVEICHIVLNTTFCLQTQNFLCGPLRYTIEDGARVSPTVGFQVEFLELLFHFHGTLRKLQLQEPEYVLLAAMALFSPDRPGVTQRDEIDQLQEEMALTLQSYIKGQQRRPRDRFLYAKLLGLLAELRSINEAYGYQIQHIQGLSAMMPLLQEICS
Chain of Luciferin 4-monooxygenase (Photinus pyralis) (P08659 whole entry, looked up): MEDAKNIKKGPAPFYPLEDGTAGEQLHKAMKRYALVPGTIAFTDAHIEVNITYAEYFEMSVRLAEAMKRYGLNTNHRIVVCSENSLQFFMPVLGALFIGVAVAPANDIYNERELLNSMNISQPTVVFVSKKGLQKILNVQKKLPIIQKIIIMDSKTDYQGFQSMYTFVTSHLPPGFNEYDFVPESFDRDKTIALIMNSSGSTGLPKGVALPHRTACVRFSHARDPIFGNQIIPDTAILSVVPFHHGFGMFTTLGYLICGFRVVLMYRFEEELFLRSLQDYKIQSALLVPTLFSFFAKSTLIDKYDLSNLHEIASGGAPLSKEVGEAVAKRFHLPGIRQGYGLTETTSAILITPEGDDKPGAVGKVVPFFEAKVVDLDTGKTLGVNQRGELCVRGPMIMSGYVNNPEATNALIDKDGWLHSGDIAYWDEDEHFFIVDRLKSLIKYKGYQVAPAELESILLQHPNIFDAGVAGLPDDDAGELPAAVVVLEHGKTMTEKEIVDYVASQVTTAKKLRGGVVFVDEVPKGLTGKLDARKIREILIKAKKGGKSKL

On to `CS(=O)(=O)c1ccc([C@@H](C[C@H]2CCC(=O)C2)C(=O)Nc2cnccn2)cc1Cl`, for which the Potency result in test [1], in test [2], in test [3], in [4], in [5] and in test [6] was “inactive” each time. The Potency result in [7] was “inactive”.

As to `CC(CO)(CO)C(=O)O`, the Potency result in [1], in test [2], in [3], in [4], in [5] and in test [6] was “inactive” throughout. Further, the Potency entry in test [7], in test [8] and in test [9] was “inactive” each time.

For `COc1cc(NS(=O)(=O)c2ccc(N)cc2)nc(C)n1`, the Potency result in [1], in test [2], in [3], in test [4], in test [5] and in [6] was “inactive” each time. Further, the Potency result in test [7], in test [8] and in test [9] was “inactive” each time.

Take `O=C1c2ccccc2C(=O)c2c(O)ccc(O)c21`: the Potency result in [1], in [2], in [3], in test [4], in test [5] and in [7] was “inactive” each time. In [9], the Potency result was “inactive”. Moreover, the Potency is 48.6 µM (active) in test [6] and 0.545 µM (active) in [8].

As for `COc1cc(NC(C)CCCN)c2ncccc2c1` (centres undefined), the Potency result in test [1], in test [2], in test [3], in test [4], in test [5] and in test [6] was “inactive” each time. Also, the Potency entry in test [7] and in test [9] was “inactive” each time.

With `O=C(O)c1cccc(Oc2ccccc2)c1`, the Potency entry in [1], in test [2], in test [3], in [4], in test [5] and in test [6] was “inactive” throughout. The Potency entry in test [7], in test [8] and in [9] was “inactive” throughout.

With `CCOC(=O)C(C)O` (centres undefined), the Potency result in test [1], in test [2], in test [3], in test [4], in test [5] and in test [6] was “inactive” throughout. In [7], the Potency entry is “inactive”.

On to `CC(C)c1ccc(C(=O)N=C(N)N)cc1S(C)(=O)=O`, for which the Potency entry in test [1], in [2], in [3], in test [4], in test [5] and in test [6] was “inactive” in each case. Besides, the Potency entry in [7] was “inactive”.

For `COc1ccc2nc(S(=O)Cc3ncc(C)c(OC)c3C)[nH]c2c1` (centres undefined), the Potency was 53.8 µM (active) and inactive in [1]; 31.3 µM (active) and inactive in [2]; 60.4 µM (active) and inactive in test [6]. In addition, the Potency result in [3], in [4], in test [5] and in [7] was “inactive” each time.

Regarding `CC(C)c1ccc(C#N)cc1`, the Potency result in test [1], in test [2], in [3], in [4], in test [5] and in test [6] was “inactive” each time. Moreover, the Potency result in test [7], in test [8] and in test [9] was “inactive” throughout.

In the case of `COc1ccc(/C=C/C(=O)c2ccc(OC)cc2OC)cc1`, the Potency entry in [1], in [3], in test [4], in test [5], in test [7] and in test [8] was “inactive” each time. Moreover, the Potency result in test [9] is “inactive”. The Potency in [2] was 17.4 µM (active); in [6], 21.1 µM (active).

`CCCCCCCC(=O)OCCCCCC`: the Potency entry in [1], in test [2], in test [3], in test [4], in test [5] and in [6] was “inactive” throughout. In addition, the Potency entry in test [7], in [8] and in [9] was “inactive” throughout.

Consider `CCO[Si](C)(CCCOCC1CO1)OCC` (centres undefined), for which the Potency result in test [1], in test [2], in test [3], in test [4], in test [5] and in test [6] was “inactive” each time. In addition, the Potency result in test [7], in [8] and in [9] was “inactive” in each case.

Consider `Nc1ccc(NC(=O)c2ccc(N)cc2)cc1`, for which the Potency entry in test [1], in [3], in test [4], in [5], in [6] and in test [7] was “inactive” in each case. For the same compound, the Potency result in [8] and in test [9] was “inactive” throughout. Further, the Potency in test [2] is 40 µM (active).

In the case of `COC(=O)c1sccc1S(N)(=O)=O`, the Potency result in test [1], in test [2], in [3], in [4], in test [5] and in test [6] was “inactive” each time. For the same compound, the Potency entry in test [7], in [8] and in test [9] was “inactive” each time.

With `Nc1ccc(F)cc1`, the Potency entry in test [1], in test [2], in test [3], in [4], in test [5] and in [6] was “inactive” throughout. Moreover, the Potency result in test [7], in test [8] and in test [9] was “inactive” in each case.

As for `CC1CCc2nccnc21` (centres undefined), the Potency result in test [1], in test [2], in [3], in test [4], in [5] and in test [6] was “inactive” in each case. The Potency entry in [7], in test [8] and in test [9] was “inactive” throughout.

`COc1ccc(-c2cc(C(F)F)nn2-c2ccc(S(N)(=O)=O)cc2)cc1F`: the Potency entry in [1], in test [2], in test [3], in [4], in test [5] and in test [6] was “inactive” each time. The Potency entry in test [7], in test [8] and in test [9] was “inactive” each time.

Consider `Cc1ccc(Cl)cc1N`, for which the Potency entry in test [1], in test [2], in test [3], in test [4], in test [5] and in test [6] was “inactive” each time. In test [7], the Potency entry was “inactive”.

For `O=C1NC(=O)c2cccc3cccc1c23`, the Potency result in test [1], in test [2], in test [3], in test [4], in test [5] and in [6] was “inactive” throughout. Also, in test [7], the Potency result is “inactive”.

Take `CCC(CO)(CO)[N+](=O)[O-]`: the Potency entry in test [1], in [2], in test [3], in test [4], in [5] and in [6] was “inactive” throughout. The Potency result in [7], in test [8] and in test [9] was “inactive” in each case.

As for `C=C(C)C(=O)OCCC(F)(F)C(F)(F)C(F)(F)C(F)(F)C(F)(F)C(F)(F)F`, the Potency entry in test [1], in test [2], in test [3], in test [4], in [5] and in test [6] was “inactive” in each case. The Potency result in test [7] is “inactive”.

`OCC(CO)n1cnc(-c2ccc(F)cc2)c1-c1ccnc(Oc2ccccc2)n1`: the Potency result in [1], in [2], in [3], in [4], in [5] and in test [6] was “inactive” each time. In addition, the Potency result in test [7] and in test [9] was “inactive” each time.

As to `Nc1ccn([C@H]2CS[C@@H](CO)O2)c(=O)n1`, the Potency entry in test [1], in test [2], in [3], in [4], in test [5] and in test [7] was “inactive” throughout.

As for `CCOC(=O)c1ccc(NC(=O)CN2CCCCC2)cc1`, the Potency result in test [1], in [2], in test [3], in [4], in test [5] and in test [7] was “inactive” each time. In addition, the Potency result in test [8] was “inactive”.

These data come from PubChem BioAssay (Tox21).
